Screens as filed in PubChem BioAssay.
Hits are enriched below; roughly 1.9% of the tested compounds scored in any of these assays.
EBNA-1 inh – blocks EBNA-1 binding to DNA; AID 1950; inhibition, % at 14.8 µM; hit rate 0.34% among 300,000; EBNA-1 DNA binding, fluorescence polarization; in the data active = inhibition above about 28%
ZTA DNA inh – counter-screen for EBNA-1 inhibitors: inhibitors of Epstein-Barr virus ZTA; P03206; ZTA-DNA binding, fluorescence polarization; hit rate 0.15% among 320,000; AID 2234; inhibition, % at 11 µM; in the data active = inhibition above about 33%
Target sequence (P03206 whole entry, looked up): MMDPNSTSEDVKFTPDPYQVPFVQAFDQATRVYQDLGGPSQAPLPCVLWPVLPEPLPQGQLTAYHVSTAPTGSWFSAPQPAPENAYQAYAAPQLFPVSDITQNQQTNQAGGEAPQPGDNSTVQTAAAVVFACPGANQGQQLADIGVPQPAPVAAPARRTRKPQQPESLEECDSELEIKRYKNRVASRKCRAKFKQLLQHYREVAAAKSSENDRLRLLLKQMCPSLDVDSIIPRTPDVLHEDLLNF
p47phox inh – inhibitors of human p47phox binding; p47phox/p22phox peptide binding, fluorescence polarization, 2 h; inhibition, % at 24.7 µM; hit rate 0.53% among 220,000; AID 1274;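 active = inhibition above about 30%, limit read from the data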
Target sequence (P14598 whole entry, looked up): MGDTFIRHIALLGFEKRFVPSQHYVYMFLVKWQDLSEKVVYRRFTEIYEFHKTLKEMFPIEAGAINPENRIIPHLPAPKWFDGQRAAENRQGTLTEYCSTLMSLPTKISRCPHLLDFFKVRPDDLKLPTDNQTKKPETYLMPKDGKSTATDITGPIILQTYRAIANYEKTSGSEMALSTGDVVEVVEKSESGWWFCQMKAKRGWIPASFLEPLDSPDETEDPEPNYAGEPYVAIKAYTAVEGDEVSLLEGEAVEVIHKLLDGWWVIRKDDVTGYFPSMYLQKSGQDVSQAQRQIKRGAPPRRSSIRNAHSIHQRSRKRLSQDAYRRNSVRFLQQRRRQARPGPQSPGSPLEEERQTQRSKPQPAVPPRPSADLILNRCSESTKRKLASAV
aDG glyco act – increases alpha dystroglycan glycosylation; Pro5-aDG cells, alpha-DG glycosylation AlphaScreen (IIH6); 0% Pro5, 100% B10-LARGE cell signal; activation, % at 10 µM; hit rate 0.22% among 360,000;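 active = activation of at least 8% versus controls, or a plate z-score of at least 8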;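 also: Pro5 are CHO cells carrying HIG-tagged alpha-DG that lacks glycosylation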
PG9 Ab binder – small molecules binding HIV-1 gp120 antibody PG9; TR-FRET gp120-PG9 antibody binding; inhibition, % at 6.7 µM; hit rate 0.43% among 360,000; in the data active = inhibition above about 8.5%
NR1D1 modulator – modulators of human Rev-erb alpha DNA binding; P20393; Rev-erbα–FITC-DNA binding, fluorescence polarization, 90 min; activity, % at 10 µM; hit rate 0.79% among 370,000;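 active = activity above about 14%, limit read from the data; passing the limit was not always enough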
Rev-erbA confirm – Rev-erb alpha (human) modulation, hit confirmation; activation, % at 25 µM; hit rate 61% among 3,000; shares compounds with NR1D1 modulator; Rev-erb alpha FITC-DNA binding, fluorescence polarization, 90 min;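 active = activation at or above a set limit, or at least 3 SD above the negative control mean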
RORg DNA counter – counter-screen for Rev-erb alpha modulators: RORgamma DNA binding; IC50, µM; hit rate 8% among 910; shares compounds with NR1D1 modulator; purified RORgamma protein-FITC-DNA binding, fluorescence polarization;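 active = Compounds whose fitted half-maximal concentration for disrupting protein-DNA binding is below 10 micromolar; the record names Rev-erb in its text, so the target is in doubt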
Hits are given with their value; i = inactive; nt = no result shown; ! = a repeat was not active.

SMILES	EBNA-1 inh	ZTA DNA inh	p47phox inh	aDG glyco act	PG9 Ab binder	NR1D1 modulator	Rev-erbA confirm	others
COc1ccccc1CNC(=O)N1CCN(Cc2nc3ccccc3c(=O)[nH]2)CC1	nt	nt	nt	nt	nt	i	nt
CN(C)/C=N/c1ncc(C(=O)c2ccc(-c3ccccc3)cc2)s1	i	i	i	i	i	17	i
CCOC(=O)/C(C#N)=C/Nc1ccsc1C(=O)OC	i	i	i	i	i	22.5	i
C/C=C/C(=O)N1CCC(C(=O)NCC2COc3ccccc3O2)CC1 (stereo not given)	nt	nt	nt	nt	nt	i	nt
CCOc1ccc(N=C(C)Nc2ccc(OCC)cc2)cc1	nt	nt	nt	nt	nt	i	nt
Cc1cc(NC(=O)CSc2nc3c(C)ccc(C)c3cc2C#N)no1	i	i	nt	i	i	75	36	RORg DNA counter=i
COc1ccc(Cl)cc1NC(=O)C1Cc2ccccc2CN1S(C)(=O)=O (stereo not given)	i	i	nt	i	i	i	nt
CCCn1c(NC(=O)c2ccc(Br)cc2)nc2ccccc21	i	i	i	i	i	32	22
COc1ccc(C(=O)NCCN2C(=O)C3C4C=CC(C4)C3C2=O)cc1OC (stereo not given)	nt	nt	nt	nt	nt	i	nt
CC1(C)Cc2c(c(N3CCCC3)nc3sc(C(=O)Nc4ccccc4)c(N)c23)CO1	i	i	nt	i	i	50.0	43.6	RORg DNA counter=i
CC(C)(C)OC(=O)NCCCc1ccc2c(c1)[C@]1(CCC[C@@H](OCc3ccccc3)[C@@H]1NC(=O)CCc1ccccc1)C(=O)N2Cc1ccccc1	nt	nt	nt	nt	nt	i	nt
COC(=O)[C@H]1C[C@@]2(n3ccc4ccccc43)c3ccccc3N(S(=O)(=O)c3ccccc3)[C@H]2N1C(=O)CNC1CCCCC1	nt	nt	nt	nt	nt	i	nt
NC1=CC(=O)c2cccc3cccc1c23	i	i	nt	nt	nt	nt	nt
CCC[C@H]1[C@@H](NC(=O)c2cccnc2)CC[C@@]23CCCN2C(=O)CCC[C@@H]13	nt	nt	nt	nt	nt	i	nt
Cc1ccc2nc(/C(C#N)=C/c3ccc(-c4ccccc4C(=O)O)o3)[nH]c2c1	i	i	nt	i	i	40.7	30.7	RORg DNA counter=i
C=C(C)Cc1c(C)c(C#N)c2nc3ccccc3n2c1N1CCCCC1	i	i	i	i	i	25	i
Cc1ccc(NC(=O)c2sc(Cl)nc2-c2ccccc2)cc1C	i	i	i	i	i	53	38	RORg DNA counter=i
CC(C)NC(=O)N[C@H]1C[C@@H]2O[C@@H](CO)CC[C@@H]2O[C@@H]1CCc1ccc(-c2ccc(F)cc2)cc1	nt	nt	nt	nt	nt	i	nt
COc1ccc(NC(=O)C2CCCN(S(=O)(=O)c3c(C)n[nH]c3C)C2)cc1 (stereo not given)	i	i	i	i	i	i	nt
COc1ccc(S[C@]2(C(=O)N3CCN(c4ncccn4)CC3)CC(=O)N(c3ccccc3)[C@@H]2c2ccc(OC)cc2)cc1	nt	nt	nt	nt	nt	i	nt
CCOCC(=O)Nc1c(C(=O)Nc2ccccc2OC)oc2ccccc12	i	i	i	i	i	47	39
CCCCn1c(SCC(=O)Nc2cc(C)on2)nc2ccsc2c1=O	i	i	i	i	i	45	27
Nn1c(SCc2ccc([N+](=O)[O-])cc2)nnc1-c1n[nH]c2c1CCC2	nt	nt	nt	nt	nt	i	nt
O=C(C1=C(O)C(=O)N(CCN2CCOCC2)C1c1ccc(Cl)cc1)c1cc2ccccc2o1 (stereo not given)	i	i	nt	i	i	i	nt
Cc1ccc(NC(=O)[C@@H]2CCCN2S(=O)(=O)c2cccc3cccnc23)c(C)c1	nt	nt	nt	nt	nt	i	nt
SMILES	EBNA-1 inh	ZTA DNA inh	p47phox inh	aDG glyco act	PG9 Ab binder	NR1D1 modulator	Rev-erbA confirm	others
Fc1cccc(CSc2ncnc3c2oc2ccccc23)c1	i	i	i	i	i	122	154	RORg DNA counter=6.3
Cc1sc2ncnc(N3CCC(C(=O)Nc4ccc(S(N)(=O)=O)cc4)CC3)c2c1C	nt	i	nt	i	i	i	nt
Cc1ccc2c(COC(=O)c3n[nH]c4ccccc34)cc(=O)oc2c1	i	i	i	i	i	17	i
O=C1c2ccccc2C(=O)N1CCC#Cc1ccc2cc(CCCO)oc(=O)c2c1	nt	nt	nt	i	i	16.1	i
CCN1C(=O)c2cccc3c(N)ccc(c23)C1=O	i	i	nt	i	i	240.0	245.9	RORg DNA counter=5.26
CC(C)(C)c1ccc(-c2nnc(SCC(=O)Nc3ccc4cn[nH]c4c3)n2-c2ccc(Cl)cc2)cc1	nt	nt	nt	nt	nt	i	nt
COc1cccc(N2CCN(CC(=O)N(C)Cc3ccccc3Cl)CC2)c1	nt	nt	nt	nt	nt	i	nt
CN(C)c1ccc(C#Cc2ccc3cc(CCCO)oc(=O)c3c2)cc1	nt	i	nt	i	i	28.5	i
CC(C)c1nc2sc3c(=O)[nH]cnc3c2c2c1CCCC2	i	i	i	i	i	25	i
COc1ccc(NC(=O)CSc2nc3ccccc3c(=O)n2-c2ccc3c(c2)OCO3)c(OC)c1	i	i	i	i	i	84	127	RORg DNA counter=i
COc1cc(C(=O)OCC(=O)Nc2cc(-c3cc(C)c(C)cc3C)nn2-c2ccccc2)cc(OC)c1OC	i	i	i	i	i	i	nt
CC(C)(C)c1ccc(-c2nnc3sc(COc4ccccc4)nn23)cc1	nt	nt	nt	nt	nt	i	nt
CCOc1ccc(-c2nc(S(=O)(=O)c3ccccc3)c(NC)o2)cc1	i	i	nt	i	i	47	i
COc1ccc(NC(=O)c2oc3ccccc3c2NC(=O)c2ccc(OC)c(OC)c2)c(OC)c1	nt	nt	nt	i	i	i	nt
O=C(CSc1nnc(-c2ccc3c(c2)OCO3)n1-c1ccccc1)c1ccccc1	i	i	i	i	i	25	18
O=C(NCCN1C(=O)C2C3C=CC(C3)C2C1=O)c1cc(F)cc(F)c1 (stereo not given)	nt	nt	nt	nt	nt	i	nt
CCOC(=O)c1c(-c2ccc(C)cc2)csc1NC1=NS(=O)(=O)c2ccccc21	i	i	i	i	i	36.6	20.2
CCCCCCn1c(=O)c(-c2ccccc2)c(O)c2ccccc21	i	i	i	i	i	i	nt
O=C1CCC[C@H]2C[C@H](NCc3cccnc3)CC[C@]23CCCN13	nt	nt	nt	nt	nt	i	nt
CC1=C2NC(N)=[N+](Cc3ccccc3)CC2n2c(=O)n(-c3ccccc3)c(=O)n2C1 (stereo not given)	nt	nt	nt	nt	nt	i	nt
CC1CCCN(S(=O)(=O)c2ccc(C(=O)Nc3ccccc3-c3nc4ccccc4[nH]3)cc2)C1 (stereo not given)	i	i	i	i	i	39.5	i
COCCCNC(=O)C[C@H]1C[C@@]2(C(=O)OC)C(=C[C@H](C3CCCC3)O[C@@H]2C)N(CCc2ccc(OC)c(OC)c2)C1=O	nt	nt	nt	nt	nt	i	nt
O=[N+]([O-])c1ccccc1S(=O)(=O)N1CCC(c2cn3ccccc3n2)CC1	nt	nt	nt	nt	nt	i	nt
CCC(c1ccc(O)cc1)C(CC)c1ccc(O)cc1 (stereo not given)	i	i	nt	i	i	33.9!	40.8	RORg DNA counter=i
O=C(Nc1nnc(-c2ccc(Br)cc2)o1)c1cccc(N2C(=O)CCC2=O)c1	i	i	nt	i	i	18	i
CC(C)Cc1nc2sc3c(=O)[nH]cnc3c2c2c1CCC2	i	i	i	i	i	38	i
Brc1ccc2nc(-c3ccc(CN4CCC(c5nc6ccccc6[nH]5)CC4)cc3)c(-c3ccccc3)nc2c1	nt	nt	nt	nt	i	16.5	12.2
